Bioassay records from PubChem.
Only some compounds are listed: those with a hit (about 0.34% of all), similar ones and a draw of the others.
Chronic BCR inh = blocks chronic active B-cell receptor signaling; ABC-DLBCL IkBa-CBG/CBR reporter, luminescence ratio, 4 h; Potency, µM (highest dose often 46.1 µM), hits mostly inhibitors; 0.05% of 340,000 active; active means well fitted inhibition curve with a large enough effect in the signal ratio, with a control signal flat, not every such curve was filed as active; inconclusive means small, poorly fitted or top-dose-only effect, or effect the other way, or a change in a side signal; the % refers to the signal ratio
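TMD8 ABC-DLBCL cells carrying doxycycline-inducible green luciferase fused to IkappaBalpha plus unfused red luciferase were exposed to compounds (up to 46 uM) for 4 hrs at 37C. Activity came from the overlap-corrected green/red luminescence ratio.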
PI4K2A inh = inhibitors of human PI4K2A; 0.13% of 420,000 active; purified PI4K2A, ADP-Glo luminescence, 1 h; active compounds read low; activity change, negative = inhibition, % at 76.9 µM; Q9BTU6; in the data active means activity change below about -50%; inconclusive means mostly about -30% to -49%
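In this quantitative HTS, ADP production by PI4K2A was quantified luminescently after 1 h at ambient temperature; 100 microM adenosine served as plate-quality control.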
Pin1 inhibitor = blocks the human prolyl isomerase Pin1; Q13526; Potency, µM (series often up to 115 µM), actives largely listed as inhibitors; Pin1 FP peptide displacement, HiFluor488, 10 min; 0.009% of 390,000 active; active means well fitted inhibition curve with a large enough effect in the polarisation, with a control signal flat, not every such curve was filed as active; inconclusive means small, poorly fitted or top-dose-only effect, or effect the other way, or a change in a side signal; inactive means no such curve, though single readings can be large or run the other way; the % refers to the polarisation
Target sequence (Q13526 whole entry, looked up): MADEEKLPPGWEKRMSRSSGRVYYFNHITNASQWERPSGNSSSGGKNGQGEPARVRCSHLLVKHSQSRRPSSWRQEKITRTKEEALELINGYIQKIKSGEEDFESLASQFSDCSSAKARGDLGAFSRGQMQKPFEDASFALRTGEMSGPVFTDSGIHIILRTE
Tb PFK block = inhibitors of T. brucei phosphofructokinase. T. brucei PFK, ADP-Glo luminescence. Potency, µM (titrated, usually from 57.5 µM), usual class: inhibitors. 0.17% of 330,000 active. AID 485367; further: nearly all actives have a fitted effect of over 60% in size
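PFK 1.25 nM, F6P 0.5 mM, ATP 0.1 mM, 0.1 M TEA pH 8.0, 5 mM MgCl2, 0.01% Tween20, 0.1% BSA; 45 min RT. ADP-Glo readout. qHTS titration up to 57 uM; curves fitted, compounds curve-classed.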
PGK inhibitor = inhibitors of T. brucei phosphoglycerate kinase. P07378. PGK/GAPDH coupled, Kinase-Glo luminescence, 60 min. Potency, µM (top dose mostly 57.5 µM), actives largely listed as inhibitors. 0.043% of 380,000 active. AID 602233; further: nearly all actives have a fitted effect of over 60% in size
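Recombinant glycosomal PGK reaction used 1,3-bisphosphoglycerate generated in-well by GAPDH (100nM final) in 100mM TEA pH 7.6, 5mM MgCl2, 0.01% Tween-20. After 60 minutes at room temperature, ATP was read by Kinase-Glo Plus luminescence end-point.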
Numbers stand for hits; ! = not active in a repeat; [ ] = dose if it differs, or a comment. Unless noted, the call rests on the fitted dose curve; in most records, active means well fitted curve in the direction sought with a large enough effect; inconclusive means small, poorly fitted or top-dose-only effect, or another doubt; inactive means no such curve, though single readings can be large; an effect the other way counts as inactive or inconclusive.

Results for COc1ccc(/C=N/NC(=O)c2nn(-c3ccccc3)c(=O)c3c(N)scc23)cc1 ?
Chronic BCR inh: inactive; PI4K2A inh: -65; Tb PFK block: inactive; PGK inhibitor: inactive

What do the screens show for `Cn1nnnc1Sc1ncnc2scc(-c3ccc(N)cc3)c12`?
Pin1 inhibitor: inactive

What do the screens show for `CCOc1ccc(/C=C/c2nc3ccccc3n2S(=O)(=O)c2cccc(Cl)c2)cc1`?
PI4K2A inh: -70; Pin1 inhibitor: inactive; PGK inhibitor: inactive

What do the screens show for `Cc1cc2c(s1)c1cnn(Cc3ccc(Cl)c(F)c3)c(=O)c1n2C`?
Pin1 inhibitor: inactive

How did COC(=O)c1ccccc1NS(=O)(=O)c1ccc(O)c(C(=O)O)c1 do in these assays?
Chronic BCR inh: inactive; PI4K2A inh: inactive; Pin1 inhibitor: inactive; Tb PFK block: 38µM; PGK inhibitor: inactive[11.5 µM]

Results for O=C(CN1C(=O)/C(=C/c2ccco2)SC1=S)Nc1ccc(O)c(C(=O)O)c1 ?
Chronic BCR inh: inactive; PI4K2A inh: inactive; Tb PFK block: inactive; PGK inhibitor: inconclusive

How did O=C1/C(=C/c2ccco2)CCc2ccccc21 do in these assays?
Chronic BCR inh: inactive; PI4K2A inh: -54; Pin1 inhibitor: inactive; Tb PFK block: inactive; PGK inhibitor: inconclusive

How did CCc1ccc(S(=O)(=O)/N=C2/C=C(Sc3ncn[nH]3)C(=O)c3ccccc32)cc1 do in these assays?
Chronic BCR inh: inconclusive; PI4K2A inh: -56; Pin1 inhibitor: 43µM; Tb PFK block: inactive; PGK inhibitor: inconclusive

How did O=C(CSc1nnc2[nH]c(=O)cc(-c3ccccc3)n12)Nc1cc(C(F)(F)F)ccc1Cl do in these assays?
Chronic BCR inh: inactive; PI4K2A inh: inactive; Pin1 inhibitor: inactive; PGK inhibitor: inactive

Results for Cc1cc(C)n2ncc(C(=O)NC(C)C)c2n1 ?
Pin1 inhibitor: inactive

How did Cc1cc(=O)[nH]c2nnc(SCC(=O)Nc3cc(C(F)(F)F)ccc3Cl)n12 do in these assays?
Chronic BCR inh: inactive; PI4K2A inh: -58; Pin1 inhibitor: inactive; PGK inhibitor: inactive

How did CNc1cccc(S(=O)(=O)N2CCCN(S(=O)(=O)c3ccc4c(c3)OCCO4)CC2)c1 do in these assays?
Pin1 inhibitor: inactive

What do the screens show for `O=C1c2ccccc2C(=O)N1c1cccc2ccncc12`?
Pin1 inhibitor: inactive

How did O=C(O)CN1C(=O)/C(=C\c2cn(-c3ccccc3)nc2-c2ccccc2)SC1=S do in these assays?
Chronic BCR inh: inactive; PI4K2A inh: inactive; Pin1 inhibitor: 43µM; Tb PFK block: inactive; PGK inhibitor: inactive

How did COc1ccccc1NC(=O)N1CCC(c2nc3cc(C)c(C)cc3[nH]2)CC1 do in these assays?
Chronic BCR inh: 18µM; PI4K2A inh: inactive; Pin1 inhibitor: inactive; Tb PFK block: inactive; PGK inhibitor: inactive

How did N#Cc1nc(NC2CCCC2)c2ncn(-c3cc(F)cc(F)c3)c2n1 do in these assays?
Pin1 inhibitor: inactive

What do the screens show for `OC1(c2ccccc2)CCNCC1`?
PI4K2A inh: inactive

Results for COc1cccc(C2c3c(ncn(-c4ccc(C)cc4)c3=N)Oc3ccc4ccccc4c32)c1 (centres undefined) ?
Pin1 inhibitor: inactive

What do the screens show for `Cc1cc2c(s1)c1cnn(Cc3c(F)ccc(Cl)c3F)c(=O)c1n2C`?
Pin1 inhibitor: inactive

What do the screens show for `CN(C)c1cccc(-c2nnc(N3CCC(C(N)=O)CC3)s2)c1`?
Pin1 inhibitor: inactive

Results for COc1ccc(C(=O)N(Cc2ccco2)Cc2ccco2)c(O)c1 ?
Pin1 inhibitor: inactive

What do the screens show for `O=C(CN1C(=O)/C(=C/c2ccco2)SC1=S)Nc1ccc(C(=O)O)c(O)c1`?
Chronic BCR inh: inactive; PI4K2A inh: inactive; Pin1 inhibitor: inactive; Tb PFK block: inactive; PGK inhibitor: 28µM

Results for O=C1C(=Cc2ccccc2Cl)CCc2ccccc21 ?
PI4K2A inh: -78

What do the screens show for `CCN(CC)CCCNc1ccc2ncn3c4ccc(O)cc4c(=O)c1c23`?
PI4K2A inh: -50; PGK inhibitor: inactive
